PubChem BioAssay (Tox21)
Results filed as inconclusive are left out. Active and inactive are the calls of the source. Unless noted, calls follow the shape of the dose curve; as a rule, active = well fitted curve in the direction sought with a large enough effect in the repeat runs; inconclusive = weak or mixed curves; inactive = no such curve, though single readings can be large; an effect the other way counts as inactive or inconclusive.

Experiments:
[1] = qHTS assay to identify small molecule antagonists of the glucocorticoid receptor (GR) signaling pathway - cell viability counter screen (AID 720693); also: nearly all actives have a fitted effect of over 55% in size
[2] = qHTS assay for identifying genotoxic compounds that show differential cytotoxicity against isogenic chicken DT40 cell lines with known DNA damage response pathways - wild type cell line (AID 743012); also: nearly all actives have a fitted effect of over 60% in size; also: potency is read from the fitted curve at half-maximal effect
In short: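 Quantitative HTS on parental DT40 cells: 40 h compound treatment at 37 C/5% CO2, with viability then determined by CellTiter-Glo luminescence. Values serve as the DNA repair-proficient reference for differential cytotoxicity.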

[3] = qHTS assay for identifying genotoxic compounds that show differential cytotoxicity against isogenic chicken DT40 cell lines with known DNA damage response pathways - Rev3 mutant cell line (AID 743014); also: nearly all actives have a fitted effect of over 55% in size; also: potency is read from the fitted curve at half-maximal effect
[4] = qHTS assay for identifying genotoxic compounds that show differential cytotoxicity against isogenic chicken DT40 cell lines with known DNA damage response pathways - Rad54/Ku70 mutant cell line (AID 743015); also: nearly all actives have a fitted effect of over 60% in size; also: potency is read from the fitted curve at half-maximal effect
[5] = qHTS assay to identify small molecule antagonists of the androgen receptor (AR) signaling pathway - cell viability counter screen (AID 743033; also: nearly all actives have a fitted effect of over 45% in size)
[6] = molecular target: Androgen receptor (Homo sapiens) (UniProt P10275); experiment: qHTS assay to identify small molecule antagonists of the androgen receptor (AR) signaling pathway (AID 743035; active = well fitted inhibition curve with a large enough effect in the signal ratio in the repeat runs, not every such curve was filed as active; the % refers to the signal ratio)
Chain of Androgen receptor (Homo sapiens) (P10275 whole entry, looked up): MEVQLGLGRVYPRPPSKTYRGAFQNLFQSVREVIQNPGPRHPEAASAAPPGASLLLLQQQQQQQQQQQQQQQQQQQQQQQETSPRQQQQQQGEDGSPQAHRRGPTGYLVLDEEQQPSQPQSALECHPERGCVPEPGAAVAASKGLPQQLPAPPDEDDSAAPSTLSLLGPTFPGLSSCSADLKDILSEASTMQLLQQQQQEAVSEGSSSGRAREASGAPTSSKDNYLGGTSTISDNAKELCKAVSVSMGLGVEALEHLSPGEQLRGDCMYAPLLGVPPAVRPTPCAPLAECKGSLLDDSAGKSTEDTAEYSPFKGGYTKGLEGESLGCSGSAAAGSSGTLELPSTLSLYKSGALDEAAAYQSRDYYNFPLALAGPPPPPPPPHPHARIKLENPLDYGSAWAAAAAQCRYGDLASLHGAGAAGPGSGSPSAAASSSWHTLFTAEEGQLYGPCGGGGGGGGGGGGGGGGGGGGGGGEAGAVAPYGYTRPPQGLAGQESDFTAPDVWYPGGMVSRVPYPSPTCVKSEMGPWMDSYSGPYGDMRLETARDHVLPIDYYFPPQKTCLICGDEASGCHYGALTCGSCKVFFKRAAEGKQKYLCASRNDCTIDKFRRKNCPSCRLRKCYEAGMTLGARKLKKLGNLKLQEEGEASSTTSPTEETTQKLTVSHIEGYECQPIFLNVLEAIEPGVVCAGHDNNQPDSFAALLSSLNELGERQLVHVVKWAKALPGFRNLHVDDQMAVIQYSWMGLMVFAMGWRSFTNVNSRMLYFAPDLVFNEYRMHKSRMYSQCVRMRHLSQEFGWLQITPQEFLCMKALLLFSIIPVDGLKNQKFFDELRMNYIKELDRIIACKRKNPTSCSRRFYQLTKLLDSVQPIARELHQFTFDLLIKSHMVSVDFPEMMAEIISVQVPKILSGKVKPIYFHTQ
In short: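 Cell line: GeneBLAzer AR-UAS-bla GripTite (HEK293). Stimulus: R1881 added after compound. Exposure: 16 h, 37C, 5% CO2. Readout: LiveBLAzer B/G FRET fluorescence after 2 h at room temperature.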

[7] = molecular target: Androgen receptor (Homo sapiens) (UniProt P10275); experiment: qHTS assay to identify small molecule agonists of the androgen receptor (AR) signaling pathway (AID 743036; active = well fitted activation curve with a large enough effect in the signal ratio in the repeat runs, with a control signal flat, not every such curve was filed as active; the % refers to the signal ratio)
In short: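 In this Tox21 qHTS, 2,000 HEK293 AR-bla cells per well were incubated with compounds for 16 h at 37C and 5% CO2. Fluorescence intensity was recorded 2 h after adding LiveBLAzer B/G FRET substrate at room temperature.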

[8] = molecular target: Androgen receptor (Homo sapiens) (UniProt P10275); experiment: qHTS assay to identify small molecule agonists of the androgen receptor (AR) signaling pathway using the MDA cell line (AID 743040; also: nearly all actives have a fitted effect of over 20% in size)
In short: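 Human breast carcinoma MDA-kb2 reporter cells (MMTV-luc, AR/GR elements) were treated for 16 h at 37C in 0% CO2 following a 5 h settling period. Signal was quantified by ONE-Glo luminescence.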

[9] = qHTS assay to identify small molecule antagonists of the androgen receptor (AR) signaling pathway using the MDA cell line - cell viability counter screen (AID 743041; also: nearly all actives have a fitted effect of over 45% in size; also: potency is read from the fitted curve at half-maximal effect)
In short: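 Same-well cytotoxicity was assessed by CellTiter-Fluor in MDA-kb2 AR-luc cells after 16 h of compound treatment under R1881 agonism.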

[10] = molecular target: Androgen receptor (Homo sapiens) (UniProt P10275); experiment: qHTS assay to identify small molecule antagonists of the androgen receptor (AR) signaling pathway using the MDA cell line (AID 743042; also: nearly all actives have a fitted effect of over 55% in size)
In short: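 MDA-kb2 breast carcinoma cells carrying MMTV-luciferase (AR/GR responsive) were co-treated with compounds and the agonist R1881 for 16 h at 37C. Inhibition read as ONE-Glo luminescence; CellTiter-Fluor fluorescence measured in parallel for cytotoxicity.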

[11] = qHTS assay to identify small molecule antagonists of the thyroid receptor (TR) signaling pathway - cell viability counter screen (AID 743064); also: nearly all actives have a fitted effect of over 50% in size; also: potency is read from the fitted curve at half-maximal effect
In short: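 Counter screen for cytotoxicity: compound plus T3 (1 nM final) on GH3.TRE-Luc cells, 23.5 h at 37 °C, then fluorescence viability readout with CellTiter-Fluor.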

[12] = qHTS assay to identify small molecule antagonists of the thyroid receptor (TR) signaling pathway (AID 743065); also: nearly all actives have a fitted effect of over 55% in size; also: potency is read from the fitted curve at half-maximal effect; as to activity, negative = inhibition: series mostly up to about 70 µM
In short: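 GH3.TRE-Luc rat pituitary cells (two TREs driving luciferase) were dosed with compound, then stimulated with 1 nM T3 (final) for 23.5 h at 37 C. ONE-Glo luminescence was the read-out, with CellTiter-Fluor fluorescence as the cytotoxicity counter-screen.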

[13] = tested on: thyroid hormone receptor (rat, GH3 cells); experiment: qHTS assay to identify small molecule agonists of the thyroid receptor (TR) signaling pathway (AID 743066; calls by dose curve)
[14] = molecular target: Estrogen receptor (Homo sapiens) (UniProt P03372); experiment: qHTS assay to identify small molecule antagonists of the estrogen receptor alpha (ER-alpha) signaling pathway (AID 743069; active = well fitted curve in the direction sought with a large enough effect in the signal ratio in the repeat runs, not every such curve was filed as active; the % refers to the signal ratio)
Chain of Estrogen receptor (Homo sapiens) (P03372 whole entry, looked up): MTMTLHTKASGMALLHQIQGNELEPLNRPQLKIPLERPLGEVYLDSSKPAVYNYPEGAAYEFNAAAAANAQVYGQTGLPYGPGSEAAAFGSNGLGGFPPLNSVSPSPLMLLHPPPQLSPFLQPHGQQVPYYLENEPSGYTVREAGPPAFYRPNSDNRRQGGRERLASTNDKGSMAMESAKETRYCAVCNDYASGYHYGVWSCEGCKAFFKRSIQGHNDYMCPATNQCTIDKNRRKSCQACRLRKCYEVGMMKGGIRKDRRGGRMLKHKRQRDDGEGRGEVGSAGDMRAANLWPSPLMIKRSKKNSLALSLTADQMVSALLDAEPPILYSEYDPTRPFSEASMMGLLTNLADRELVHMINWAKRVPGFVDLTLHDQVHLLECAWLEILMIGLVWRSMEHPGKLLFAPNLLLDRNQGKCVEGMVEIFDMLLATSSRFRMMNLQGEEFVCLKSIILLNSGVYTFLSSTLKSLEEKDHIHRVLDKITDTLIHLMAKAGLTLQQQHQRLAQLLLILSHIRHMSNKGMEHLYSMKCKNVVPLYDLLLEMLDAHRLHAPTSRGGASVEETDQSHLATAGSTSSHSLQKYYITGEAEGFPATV
In short: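 Reporter cells (ER-alpha-bla, HEK293 background) are conditioned overnight in stripped-serum medium (2% charcoal-stripped FBS). Compound and 17beta-estradiol exposure runs 18 hr at 37C, 5% CO2.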

[15] = qHTS assay to identify small molecule antagonists of the estrogen receptor alpha (ER-alpha) signaling pathway - cell viability counter screen (AID 743074; calls by dose curve;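 also: HEK293 cells carrying ER-alpha-UAS-bla reporter stimulated with 17beta-estradiol; nearly all actives have a fitted effect of over 45% in size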)
[16] = molecular target: Estrogen receptor (Homo sapiens) (UniProt P03372); experiment: qHTS assay to identify small molecule agonists of the estrogen receptor alpha (ER-alpha) signaling pathway (AID 743075; calls by dose curve;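 also: HEK293 GripTite cells with ER-alpha and UAS-driven beta-lactamase reporter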)
[17] = molecular target: Estrogen receptor (Homo sapiens) (UniProt P03372); experiment: qHTS assay to identify small molecule agonists of the estrogen receptor alpha (ER-alpha) signaling pathway using the BG1 cell line (AID 743079); also: nearly all actives have a fitted effect of over 20% in size
[18] = qHTS assay to identify small molecule antagonists of the estrogen receptor alpha (ER-alpha) signaling pathway using the BG1 cell line (AID 743080; calls by dose curve;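 also: BG1 cells stimulated with 17beta-estradiol alongside compound; series mostly up to about 70 µM; nearly all actives have a fitted effect of over 25% in size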)
In short: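 Readout is ONE-Glo luminescence, taken 30 min at room temperature after reagent addition, preceded by a CellTiter-Fluor viability read; BG1-Luc-4E2 cells had received compound and 17beta-estradiol for 21.5 h at 37 C.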

[19] = qHTS assay to identify small molecule antagonists of the estrogen receptor alpha (ER-alpha) signaling pathway using the BG1 cell line - cell viability counter screen (AID 743081);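 also: compound given together with 17beta-estradiol as the ER stimulus; nearly all actives have a fitted effect of over 45% in size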; also: potency is read from the fitted curve at half-maximal effect; as to activity change, negative = cytotoxicity: series mostly up to about 70 µM
Aromatase (Homo sapiens) = Aromatase (Homo sapiens) (UniProt P11511); experiment: qHTS assay to identify aromatase inhibitors (AID 743083)
Chain of Aromatase (Homo sapiens) (P11511 whole entry, looked up): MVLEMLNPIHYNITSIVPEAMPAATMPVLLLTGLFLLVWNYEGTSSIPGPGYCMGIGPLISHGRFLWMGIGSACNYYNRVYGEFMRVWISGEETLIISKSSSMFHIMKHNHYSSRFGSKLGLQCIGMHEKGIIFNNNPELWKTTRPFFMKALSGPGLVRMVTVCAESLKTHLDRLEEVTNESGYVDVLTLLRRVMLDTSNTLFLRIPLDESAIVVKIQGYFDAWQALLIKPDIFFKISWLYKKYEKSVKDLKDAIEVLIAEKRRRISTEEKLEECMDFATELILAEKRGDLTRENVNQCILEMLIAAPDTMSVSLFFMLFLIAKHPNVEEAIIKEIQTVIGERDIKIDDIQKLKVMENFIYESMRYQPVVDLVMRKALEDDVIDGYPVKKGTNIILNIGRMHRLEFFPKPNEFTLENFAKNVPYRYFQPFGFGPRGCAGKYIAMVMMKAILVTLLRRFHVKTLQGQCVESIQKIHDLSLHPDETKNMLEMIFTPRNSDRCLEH
% is scaled to controls: 0 for no effect and ±100 for the full control effect.

O=C(O)CNCC(=O)O
inactive: viability change, negative = cytotoxic [1] -8.93% [at 7.04 µM] | activity change, negative = cytotoxicity [2] 8.65% [at 8.52 µM] | activity, negative = cytotoxicity [3] -2.98% [at 8.53 µM] | activity change, negative = cytotoxicity [4] 1.1% [at 8.55 µM] | activity change, negative = cytotoxicity [5] 1.48% [at 7.04 µM] | activity change, negative = inhibition [6] 0.788% [at 7.04 µM] | activation [7] -0.671% [at 6.9 µM] | activity change [8] 1.91% [at 8.47 µM, stronger effect = higher value] | viability change, negative = cytotoxic [9] -11.9% [at 8.47 µM] | activity change, negative = inhibition [10] 1.72% [at 8.47 µM] | activity change, negative = cytotoxic [11] 2.43% [at 8.44 µM] | activity, negative = inhibition [12] -3.78% [at 8.44 µM] | activation [13] -1.57% [at 8.08 µM] | activity, negative = inhibition [14] -6.23% [at 6.71 µM] | activity, negative = cytotoxicity [15] -3.67% [at 6.72 µM] | activation [16] -4.82% [at 6.71 µM] | activation [17] 2.44% [at 8.47 µM] | activity change, negative = inhibition [18] 0.887% [at 8.47 µM] | activity change, negative = cytotoxicity [19] -9.74% [at 8.47 µM] | activity, negative = inhibition (Aromatase (Homo sapiens)) 14.5% [at 8.47 µM]

CC1OC(=O)C(C)OC1=O (stereo unspecified)
inactive: Potency [1] | Potency [2] | Potency [3] | Potency [4] | Potency [5] | Potency [9] | Potency [11] | Potency [12] | Potency [13] | Potency [14] | Potency [15] | Potency [16] | Potency [18] | Potency [19] | Potency (Aromatase (Homo sapiens))

CN(C)CCN(Cc1ccccc1)c1ccccn1
inactive: Potency [1] | Potency [2] | Potency [3] | Potency [4] | Potency [5] | Potency [9] | Potency [11] | Potency [12] | Potency [13] | Potency [14] | Potency [15] | Potency [16] | Potency [17] | Potency [18] | Potency [19] | Potency (Aromatase (Homo sapiens))

O=C1CCC(=O)O1
inactive: Potency [1] | Potency [2] | Potency [3] | Potency [4] | Potency [5] | Potency [9] | Potency [11] | Potency [12] | Potency [13] | Potency [14] | Potency [15] | Potency [16] | Potency [17] | Potency [18] | Potency [19] | Potency (Aromatase (Homo sapiens))

C[C@@H](c1ncncc1F)C(O)(Cn1cncn1)c1ccc(F)cc1F (stereo partly specified)
inactive: Potency [1] | Potency [2] | Potency [3] | Potency [4] | Potency [5] | Potency [6] | Potency [8] | Potency [9] | Potency [10] | Potency [11] | Potency [12] | Potency [13] | Potency [14] | Potency [16] | Potency [17] | Potency [18] | Potency [19] | Potency (Aromatase (Homo sapiens))

C=C(C)C(=O)OCCOCC
inactive: Potency [1] | Potency [2] | Potency [3] | Potency [4] | Potency [5] | Potency [9] | Potency [11] | Potency [12] | Potency [13] | Potency [14] | Potency [15] | Potency [16] | Potency [17] | Potency [18] | Potency [19] | Potency (Aromatase (Homo sapiens))

CCOC(=O)COC(=O)c1cc(Oc2ccc(C(F)(F)F)cc2Cl)ccc1[N+](=O)[O-]
active: Potency [2] 21.7 µM | Potency [3] 12.2 µM | Potency [4] 19.3 µM
inactive: Potency [1] | Potency [5] | Potency [7] | Potency [8] | Potency [9] | Potency [10] | Potency [11] | Potency [12] | Potency [13] | Potency [15] | Potency [19]

CCO[Si](CCCCl)(OCC)OCC
inactive: Potency [1] | Potency [2] | Potency [3] | Potency [4] | Potency [5] | Potency [9] | Potency [11] | Potency [12] | Potency [13] | Potency [14] | Potency [16] | Potency [17] | Potency [18] | Potency [19] | Potency (Aromatase (Homo sapiens))

NCCCN1CCOCC1
active: Potency [9] 30.6 µM
inactive: Potency [1] | Potency [2] | Potency [3] | Potency [4] | Potency [5] | Potency [7] | Potency [8] | Potency [10] | Potency [11] | Potency [12] | Potency [13] | Potency [14] | Potency [15] | Potency [16] | Potency [17] | Potency [18] | Potency [19] | Potency (Aromatase (Homo sapiens))

O=S(=O)(Oc1ccc(Cl)cc1)c1ccccc1
inactive: Potency [1] | Potency [2] | Potency [5] | Potency [9] | Potency [11] | Potency [12] | Potency [13] | Potency [14] | Potency [15] | Potency [16] | Potency [18] | Potency [19] | Potency (Aromatase (Homo sapiens))
active: Potency [3] 61.1 µM | Potency [4] 54.5 µM

ClCCOCCOCCCl
inactive: Potency [1] | Potency [2] | Potency [3] | Potency [4] | Potency [5] | Potency [9] | Potency [11] | Potency [12] | Potency [13] | Potency [15] | Potency [16] | Potency [17] | Potency [18] | Potency [19] | Potency (Aromatase (Homo sapiens))

Nc1ccc(N)c2c1C(=O)c1ccccc1C2=O
active: Potency [2] 17.2 µM | Potency [3] 27.3 µM | Potency [4] 7.7 µM | Potency [12] 24.3 µM | Potency [19] 24.3 µM
inactive: Potency [1] | Potency [5] | Potency [7] | Potency [8] | Potency [10] | Potency [13] | Potency [15]

COCC(C)OC(C)=O (stereo unspecified)
inactive: Potency [1] | Potency [2] | Potency [3] | Potency [4] | Potency [5] | Potency [9] | Potency [11] | Potency [12] | Potency [13] | Potency [14] | Potency [15] | Potency [18] | Potency [19] | Potency (Aromatase (Homo sapiens))

CN1CCC(N(Cc2cccs2)c2ccccc2)CC1
active: Potency [2] 9.44 µM | Potency [3] 11.9 µM | Potency [4] 10.6 µM | Potency [11] 11.9 µM | Potency [12] 23.7 µM
inactive: Potency [1] | Potency [5] | Potency [9] | Potency [13] | Potency [14] | Potency [15] | Potency [16] | Potency [17] | Potency [18] | Potency [19] | Potency (Aromatase (Homo sapiens))
